# Compound activity: PubChem, National Center for Advancing Translational Sciences (NCATS)
# In the library only some 4.7% were active in any assay of this set; here they are far more common.
# D1 agonist: Allosteric Agonists of the Human D1 Dopamine Receptor: qHTS | HEK293 T-REx D1 cells, calcium flux, agonist mode | activation, % at 2 µM | 1% of 360,000 active; note: 0% is about no effect
#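 Tetracycline-induced HEK293 TREx D1 cells, force-coupled to calcium signalling, were dye-loaded with a no-wash calcium kit. Compound was pin-added after a 10 s baseline. Fluorescence was read kinetically at 1 cycle/s for 180 s, with calcium rises flagged as agonism.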
# D1 antag: Antagonist of Human D 1 Dopamine Receptor: qHTS; D(1A) dopamine receptor (Homo sapiens), P21728; HEK293 TREx D1 cells, calcium flux, dopamine EC80; active compounds read low; activity change, negative = inhibition, % at 10 µM; 3.2% of 360,000 active; AID 504652, 2011; in the data active = activity change below about -30%; note: % is set by controls: 0 for no effect and ±100 for the full control effect
#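 Cells carrying a force-coupled, tetracycline-inducible human D1 receptor report calcium flux. Each well gets a 10 s baseline, compound with 180 s monitoring, then an EC80 dopamine stimulus with a second 180 s kinetic read.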
# TRHR PAM: qHTS for Small Molecule Agonists and Allosteric Enhancers of Human TRH Receptor: Primary Screen for Enhancers; enhancement, % at 2 µM; TRHR cells, fluo-8 calcium fluorescence, EC20 TRH enhancement; 0.66% of 360,000 active; Thyrotropin-releasing hormone receptor (Homo sapiens), P34981; in the data active = enhancement above about 30%; note: 0% is about no effect
# Target sequence (P34981 whole entry, looked up): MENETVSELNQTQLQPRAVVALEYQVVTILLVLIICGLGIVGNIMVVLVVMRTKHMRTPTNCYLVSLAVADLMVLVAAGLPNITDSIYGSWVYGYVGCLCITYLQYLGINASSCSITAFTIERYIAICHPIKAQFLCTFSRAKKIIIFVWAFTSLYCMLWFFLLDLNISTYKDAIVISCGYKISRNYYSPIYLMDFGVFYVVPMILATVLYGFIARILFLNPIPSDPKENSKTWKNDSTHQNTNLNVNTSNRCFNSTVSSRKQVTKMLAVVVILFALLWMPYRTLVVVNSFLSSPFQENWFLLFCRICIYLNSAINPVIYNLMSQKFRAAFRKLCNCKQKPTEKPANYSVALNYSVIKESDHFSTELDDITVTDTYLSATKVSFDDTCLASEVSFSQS
#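 TRHR-expressing cells loaded with fluo-8 calcium dye were read kinetically (ex 480/em 530) during compound addition, then stimulated with an EC20 of TRH (10 nM final). Enhancement of the Gq-mediated intracellular calcium response was scored.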
# TRHR ag: qHTS for Small Molecule Agonists and Allosteric Enhancers of Human TRH Receptor: Primary Screen for Agonists | Thyrotropin-releasing hormone receptor (Homo sapiens), P34981 | TRHR cells, calcium flux fluo-8, FDSS agonist mode | activation, % at 2 µM | 0.18% of 360,000 active | AID 493084, 2011; note: 0% is about no effect
#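 Fluo-8-loaded TRHR cells; 10 s baseline, compound added, kinetic Ca2+ fluorescence read 1/s, agonist mode.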
# D1 PAM: Potentiators of Human D1 Dopamine Receptor: qHTS. D(1A) dopamine receptor (Homo sapiens), P21728. HEK293 TREx D1 cells, calcium flux, dopamine EC20 potentiation. potentiation, % at 10 µM. 0.036% of 360,000 active. AID 504651, 2011; in the data active = potentiation above about 30%; note: 0% is about no effect
# * = called active by the depositor; . = not tested or not shown. Cut-off read from the data, not from the text of the source, unless noted: active = activation above about 30%; inactive = the rest.
SMILES,D1 agonist,D1 antag,TRHR PAM,TRHR ag,D1 PAM
Cc1ccc(C2c3cccn3CCN2S(=O)(=O)c2ccc([N+](=O)[O-])cc2)cc1 (stereo unspecified),-3.2,.,-4.9,0.3,-2.1
Cc1ccc(NC(=S)N2CCCC(c3nc4ccc(C)cc4[nH]3)C2)c(C)c1 (stereo unspecified),-1.5,-31.3*,-2.7,-0.7,-4.3
CC(C)C(NS(=O)(=O)c1ccc2c(c1)oc(=O)n2C)C(=O)NCc1ccccc1 (stereo unspecified),-0.5,7.8,1.4,-0.2,-2.9
COc1ccccc1C(C)NS(=O)(=O)c1cccs1 (stereo unspecified),0.1,-8.9,-7.4,-0.1,-2.6
O=C(COc1nsnc1N1CCOCC1)N/N=C/c1ccccc1O,11.1,-3.1,31.9*,1.6,-5.0
Cc1ccc([N+](=O)[O-])cc1NC(=O)Nc1onc(C)c1C,9.7,-36.1*,6.4,-0.8,-18.0
Cc1ccc(CCNC(=O)c2ccc(CSc3nc4ccncc4n3Cc3ccc(F)cc3)cc2)cc1,12.6,9.7,6.3,-0.4,-4.6
COc1ccc(CCNC(=O)C2CCC(=O)N2CCc2ccccc2)cc1OC (stereo unspecified),1.6,-32.5*,7.8,2.9,-6.3
COc1ccc(N2CCN(CC(O)COCCOc3ccc(Br)cc3)CC2)cc1 (stereo unspecified),28.5,-24.4,16.3,2.2,-10.1
CC(=O)Nc1ccc(C2=CC(=O)C[C@H](c3ccc(Cl)cc3)C2)cc1,1.4,-52.9*,1.1,0.2,-6.3
COc1cc(/C(C)=N/Nc2ccc(C(=O)O)cc2)cc(OC)c1OC,0.3,-15.6,2.3,0.0,2.9
C[C@H]1c2cccc(O)c2C(O)=C2C(=O)[C@]3(O)C(O)=C(C(N)=O)C(=O)[C@@H](N(C)C)[C@@H]3[C@@H](O)[C@@H]21,-0.1,-83.5*,-24.7,0.1,-8.1
Nn1c(SCc2cccc(F)c2)nnc1-c1cccnc1,1.6,-31.4*,1.8,0.9,-4.7
CCOC(=O)Cn1nnnc1CN(Cc1ccccc1)Cc1cc2cc(CC)ccc2[nH]c1=O,1.7,-39.2*,-0.2,-0.2,-4.6
CC(C)=CCC/C(C)=C/COc1c2ccoc2cc2oc(=O)ccc12,40.3*,-2.1,-3.4,0.4,5.5
O=C(CSc1ccc(-c2cccs2)nn1)Nc1cccc(F)c1,20.1,-28.4,7.3,-0.2,-7.8
O=C(O)c1c(Cl)c(Cl)c(Cl)c(Cl)c1C(=O)N1CCCCCC1,2.4,3.1,1.8,0.6,-4.0
COc1cc(NC(=O)CN2C(=O)COc3ccc(S(=O)(=O)NC4CCCC4)cc32)cc(OC)c1,9.1,5.5,10.9,-0.6,-2.5
FC(F)(F)c1cccc(Nc2c3c(nc4ccc(Cl)cc24)CCC3)c1,5.4,-32.0*,-5.9,1.5,-0.7
Cc1cc(C)n(C(C)CC(=O)Nc2cccc(C(F)(F)F)c2)n1 (stereo unspecified),-0.4,-7.3,4.3,0.2,-4.2
CCCNC(=S)Nc1ccc(S(N)(=O)=O)cc1,0.4,3.8,11.1,-0.5,7.7
Cc1cc(C)c2c(=O)n(CC(=O)NC3CCCC3)sc2n1,8.8,8.2,-3.1,0.5,2.3
Cc1ccc(NC2=C(Cl)C(=O)c3ccccc3C2=O)cc1,10.5,-58.0*,-10.7,-0.4,-7.8
Oc1ccc(/C=N/N(c2ccccc2)c2ccccc2)cc1O,2.4,-38.3*,-8.8,1.1,1.0
COc1ccc(N2CCCC2)c(NC(=O)c2ccc([N+](=O)[O-])o2)c1,4.3,-35.7*,2.0,0.5,-11.2
CCc1cc2c(-c3ccccc3)cc(=O)oc2c2c1OCN(Cc1ccc(F)cc1)C2,20.1,4.6,-3.5,9.3,2.0
Cc1ccc(CN(Cc2ccco2)c2cnc(S(C)(=O)=O)nc2C(=O)Nc2ccccc2Br)o1,11.6,1.1,3.5,-2.6,-1.4
CC(=O)c1cccc(NC(=S)N2CCC(Cc3ccccc3)CC2)c1,1.2,.,-3.5,-0.2,-6.5
